Among all 52,000 compounds or so, about 4,300 (8.3%) were called active. Rule as the data show it: active = survival mostly below about 52% (no sharp cut-off); inactive = mostly above about 56%. Only a selection was taken, and actives are over-represented in it overall.
These compounds were tested on DeltatarO mutant (assay: S. aureus survival, RN4220 and DeltatarO strains – OD600, teichoic acid synthesis inhibitors, primary screen (AID 463173)). Conditions: S. aureus RN4220 wild type/DeltatarO growth, OD600, 18 h, hits give low values, screened at 18.75 µg/mL (by protocol).
With `CC(C)C(=O)Nc1nnc2n1CCS2` the survival was 101% (inactive).
With `COc1ccc(Cn2ccn(Cc3cccc(C)c3)c(=O)c2=O)cc1` the survival was 109% (inactive).
`CCCCn1c(=O)c2oc3ccccc3c2n(CC(=O)Nc2cc(C)ccc2C)c1=O` was tested, and the survival was 44% (active).
With `COC(=O)c1cc2sccc2n1Cc1ccc(F)cc1Cl` the survival was 65% (inactive).
In the case of `Cn1ccc2c(OCC(=O)Nc3ccc(OC(F)(F)F)cc3)cccc2c1=O`, the survival is reported as 95% (inactive).
`COc1cccc(-c2nc(S(=O)(=O)c3ccc(Cl)cc3)c(NCc3ccccc3)o2)c1` was tested, and the survival was 180% (inactive).
For `CCCN1C(=O)C2(c3ccccc31)c1c(oc3ccccc3c1=O)C(=O)N2CCCOC(C)C` (configuration not stated), the survival was 48% (inactive).
In the case of `Cc1ccc(Cl)cc1NC(=O)Cn1c(=O)n(Cc2ccc(C(=O)NCc3ccc4c(c3)OCO4)cc2)c(=O)c2ccccc21`, the survival is reported as 90% (inactive).
For `Cc1nc2ccccc2n1C(C)c1ccccc1` (configuration not stated), the survival was 77% (inactive).
`Cc1ccc(C)c(-n2cc(-c3ccccc3)nc2SCC(=O)Nc2ccccc2)c1` was tested, and the survival was 96% (inactive).
In the case of `COc1ccc2nc(NC(=O)c3nc(S(=O)(=O)Cc4ccc(C)cc4)ncc3Cl)sc2c1`, the survival is reported as 82% (inactive).
In the case of `CCCc1nn2c(=O)cc(COC(=O)c3ccc(NC(=O)COc4ccc(F)cc4)cc3)nc2s1`, the survival is reported as 37% (active).
With `Cc1ccc(-n2c(SCC(=O)N3CCC(C)CC3)nc3c([nH]c4ccccc43)c2=O)cc1` the survival was -5% (active).
For `CCCCN(CC)C(=O)Cn1c(=O)n(-c2ccc(OCC)cc2)c(=O)c2c3c(sc21)CCC3`, the survival was 78% (inactive).
For `NC(=O)c1cc2ccc(O)cc2oc1=O`, the survival was 74% (inactive).
`CC(C)CC(C(=O)NCc1ccc(F)cc1)N1Cc2ccccc2C1=O` (configuration not stated) was tested, and the survival was 88% (inactive).
`COc1ccc(C(=O)CSc2nc(C)cc(C)n2)cc1C` was tested, and the survival was 104% (inactive).
`Cc1ccc(NC(=O)CCn2c(=O)c3cccn3c3ccccc32)cc1Cl` was tested, and the survival was 45% (active).
`Cc1cc(C)cc(C(=O)Nc2ccc(-c3nc4ncccc4o3)cc2)c1` was tested, and the survival was 56% (inactive).
With `COc1ccc(C)cc1NS(=O)(=O)c1ccc2oc(=O)c3ncn(C)c3c2c1` the survival was 77% (inactive).
`CCc1ccc2oc(-c3cccc(NC(=O)c4cc5ccccc5o4)c3)nc2c1` was tested, and the survival was 14% (active).
For `COc1cccc(NC(=O)c2nn(-c3ccc(C)cc3)c(=O)n(C)c2=O)c1`, the survival was 124% (inactive).
With `CCOC(=O)c1c(-c2cccs2)csc1NC(C)=O` the survival was 69% (inactive).
`COc1cc(NC(=O)C(CC(C)C)N2Cc3ccccc3C2=O)cc(OC)c1` (configuration not stated) was tested, and the survival was 108% (inactive).
With `Cc1ccc(CNC(=O)c2nc(SCc3ccc(F)cc3)ncc2Cl)cc1` the survival was 71% (inactive).
With `O=C(c1cccc(Cl)c1)N(Cc1ccco1)Cc1ccccc1Cl` the survival was 32% (active).
For `CC(=O)N1CCc2c(sc3c2c(=O)n(-c2ccc(F)cc2)c(=O)n3Cc2ccc(C#N)cc2)C1`, the survival was 107% (inactive).
With `COC(=O)c1ccccc1NC(=O)Cn1c(=O)n(CCCCC(=O)NCc2ccc3c(c2)OCO3)c(=O)c2ccccc21` the survival was 67% (inactive).
In the case of `COc1ccc2oc(-c3ccc(C)c(NC(=O)c4ccc5c(c4)OCCO5)c3)nc2c1`, the survival is reported as 70% (inactive).
`O=C(O)c1cc(-c2ccccc2)nn1Cc1ccccc1` was tested, and the survival was 73% (inactive).
`CCc1ccc(-c2nn(CC(=O)NCc3ccccc3)c3c2cnc2ccc(F)cc23)cc1` was tested, and the survival was 92% (inactive).
For `CCOc1ccc(CNC(=O)CN2C(=O)CCn3nc(-c4cn(C)c5ccccc45)cc32)cc1OC`, the survival was -4% (active).
`CCOc1ccccc1CNC(=O)CN1C(=O)CCn2nc(-c3cn(C)c4ccccc34)cc21` was tested, and the survival was 66% (inactive).
With `COc1ccc(CNC(=O)CN2C(=O)CCn3nc(-c4cn(C)c5ccccc45)cc32)cc1` the survival was 96% (inactive).
For `CCc1ccccc1NC(=O)CSc1nnc(-c2ccc(OC)cc2)s1`, the survival was 80% (inactive).
`Cc1ccc(C(=O)Nc2ccc3nc(SCC(=O)N4CCCc5ccccc54)sc3c2)cc1` was tested, and the survival was 80% (inactive).
`CCOc1ccc(CNc2cc(C)nc3nc(-c4cccc(C)c4)nn23)cc1OC` was tested, and the survival was 95% (inactive).
In the case of `CCCCN(CC)CCCNC(=O)CN1C(=O)CSc2ccc(S(=O)(=O)N3CCOCC3)cc21`, the survival is reported as 97% (inactive).
With `Cc1ccc(NC(=O)NCC2CCN(Cc3cccc(Cl)c3)CC2)cc1Cl` the survival was -5% (active).
For `Cc1ccc(CN2CCC(CNC(=O)Nc3ccccc3F)CC2)cc1`, the survival was 113% (inactive).
For `O=C(NCC1CCN(Cc2cccc(Cl)c2)CC1)Nc1cc(Cl)ccc1Cl`, the survival was 17% (active).
For `O=C(NCC1CCN(Cc2cccc(Cl)c2)CC1)Nc1ccc(F)c(Cl)c1`, the survival was 55% (inactive).
In the case of `Cc1ccc(CN2CCC(CNC(=O)Nc3cccc(Cl)c3C)C2)cc1` (configuration not stated), the survival is reported as 75% (inactive).
For `O=C(NCC1CCN(Cc2ccccc2F)CC1)Nc1ccc(F)c(Cl)c1`, the survival was 100% (inactive).
With `COc1ccc(Cn2ccnc2SCC(=O)Nc2ccc3c(c2)OCCO3)cc1` the survival was 94% (inactive).
`Cc1cccn2c(=O)c3cc(C(=O)NC(C)C)n(C)c3nc12` was tested, and the survival was 53% (active).
`CCOC(=O)CNC(=O)c1cc2c(=O)n3cccc(C)c3nc2n1C` was tested, and the survival was 102% (inactive).
With `CCCN(CCC)C(=O)c1cc2c(=O)n3cccc(C)c3nc2s1` the survival was 56% (inactive).
For `CCCCN(CC)C(=O)c1cc2c(=O)n3cccc(C)c3nc2n1C`, the survival was 56% (active).
In the case of `Cc1cccn2c(=O)c3cc(C(=O)NC(C)(C)C)n(C)c3nc12`, the survival is reported as 61% (inactive).
In the case of `O=C(NCc1ccc(F)cc1)c1cc2c(=O)n3ccccc3nc2s1`, the survival is reported as 140% (inactive).
For `CCCN(CCC)C(=O)c1cc2c(=O)n3cccc(C)c3nc2n1C`, the survival was 62% (inactive).
With `CCCCN(CC)C(=O)c1cc2c(=O)n3ccccc3nc2n1C` the survival was 50% (inactive).
For `CCCCN(CC)C(=O)c1cc2c(=O)n3cccc(C)c3nc2s1`, the survival was 54% (inactive).
For `CCCCN(CCCC)C(=O)c1cc2c(=O)n3cccc(C)c3nc2s1`, the survival was -13% (active).
In the case of `CCCCc1ccc(NC(=O)c2cc3c(=O)n4ccccc4nc3s2)cc1`, the survival is reported as 89% (inactive).
`CCCCN(CCCC)C(=O)c1cc2c(=O)n3ccccc3nc2s1` was tested, and the survival was 39% (active).

— PubChem BioAssay AID463173 (ICCB-Longwood Screening Facility, Harvard Medical School, 2010)
